Inconclusive results are not listed. Calls of active or inactive are those of the source. Rule for the calls: active = hit-call score of the fitted dose curve at least 0.9, where 1 is the maximum; inconclusive = response in the unintended direction; inactive = score below 0.9.
Experiment: ACEA_ER_AUC_viability: ACEA Biosciences xCELLigence Real-Time Cell Analysis on Estrogen Receptor Agonism for Viability (AID 2283782);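 note: hit means loss of impedance signal meaning reduced cell growth or viability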
In short: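 Read-out: real-time electrical impedance (RT-CES) area under curve, loss of signal taken as reduced viability, normalized to DMSO baseline. T-47D cells, charcoal-stripped serum medium, compounds up to 100 uM final, continuous exposure, 80 h.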

Row | SMILES | outcome | AC50
1 | O=S(=O)(O)C(F)(F)C(F)(F)C(F)(F)C(F)(F)C(F)(F)C(F)(F)C(F)(F)F | inactive | –
2 | FC(F)(F)C(F)(F)C(F)(F)C(F)(F)C(F)(F)CCI | inactive | –
3 | C1COCCN1 | inactive | –
4 | O=C(O)C(F)(F)C(F)(F)C(F)F | inactive | –
5 | Oc1ccc(Nc2ccccc2)cc1 | – | 25.4 µM (active)
6 | CCN(CC)c1ccc2c(C)cc(=O)oc2c1 | – | 17.1 µM (active)
7 | C(=C(c1ccccc1)c1ccccc1)c1ccccc1 | – | 87.1 µM (active)
8 | COC(=O)C1CCC(C(=O)OC)CC1 (stereo unspecified) | inactive | –
9 | CCCCCCCOC(=O)c1ccccc1C(=O)OCCCCCCC | inactive | –
10 | FC(F)(F)C(F)(F)C(F)(F)C(F)(F)C(F)(F)C(F)(F)CCS | inactive | –
11 | FC(F)(F)C(F)(F)C(F)(F)C(F)(F)C(F)(F)C(F)(F)CC1CO1 (stereo unspecified) | inactive | –
12 | CC(C)c1ccccc1N | – | 50 µM (active)
13 | CS(C)(=O)=O | inactive | –
14 | CC/C=C\CCOC(=O)c1ccccc1 | – | 76.7 µM (active)
15 | O=C(O)C(F)(OC(F)(F)C(F)(OC(F)(F)C(F)(OC(F)(F)C(F)(F)C(F)(F)F)C(F)(F)F)C(F)(F)F)C(F)(F)F (stereo unspecified) | inactive | –
16 | c1ccc(-c2ccccc2-c2ccccc2)cc1 | – | 78.7 µM (active)
17 | Nc1ccc(Oc2cccc(Oc3ccc(N)cc3)c2)cc1 | – | 64.2 µM (active)
18 | O=S(=O)(O)c1ccc2ccccc2c1 | inactive | –

Row | SMILES | outcome | AC50
19 | Nc1ccc([N+](=O)[O-])cc1O | inactive | –
20 | O=C(O)C(F)(F)C(F)(F)F | inactive | –
21 | CCCCCCS | – | 50 µM (active)
22 | [Co] | inactive | –
23 | CC(Cc1ccc(O)c(O)c1)C(C)Cc1ccc(O)c(O)c1 (stereo unspecified) | – | 27.6 µM (active)
24 | CCCCCC=O | inactive | –
25 | CO[Si](OC)(c1ccccc1)c1ccccc1 | – | 79.9 µM (active)
26 | O=C(O)C(F)(F)C(F)(F)C(F)(F)C(F)(F)C(F)(F)C(F)(F)C(F)(F)C(F)(F)C(F)(F)C(F)(F)C(F)(F)C(F)(F)F | – | 19.3 µM (active)
27 | FC(F)(F)C(F)(F)C(F)(F)C(F)(F)C(F)(F)C(F)(F)C(F)(F)Br | inactive | –
28 | COC(=O)CCC(F)(F)C(F)(F)C(F)(F)C(F)(F)F | inactive | –
29 | FC(F)(F)C(F)(F)CNCC(F)(F)C(F)(F)F | inactive | –
30 | CC(C)=CCCC(C)CCOC(=O)C(C)C (stereo unspecified) | – | 50 µM (active)
31 | O=C(O)C(F)(F)C(F)(F)C(F)(F)F | inactive | –
32 | CC(C)(C)C(=O)CC(=O)C(F)(F)C(F)(F)C(F)(F)F | inactive | –
33 | OCC(F)(F)C(F)(F)C(F)(F)F | inactive | –
34 | COC(OC(C)=O)c1ccccc1 (stereo unspecified) | inactive | –
35 | O[Si](c1ccccc1)(c1ccccc1)c1ccccc1 | – | 196 µM (active)
36 | Cc1ccc(S(=O)(=O)NCl)cc1 | inactive | –
